# Compounds with a hit are over-represented: about 19% of the library has one in this group of screens.
# IL-1B inflam inh: inhibitors of inflammasome signaling (IL-1 beta secretion); THP-1 LPS/ATP IL-1B secretion, AlphaLISA, 16 h; active compounds read low; activity change, % at 57.5 µM; 4.7% of 360,000 active; AID 743279; in the data active = activity change below about -50%; inconclusive = mostly about -30% to -49%
#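 Secreted IL-1B measured by AlphaLISA bead assay after 16 h compound exposure of THP-1 cells; compounds (final up to 57.5 uM) added 1 h before LPS (250 ng/mL) and ATP (1.25 mM) stimulation; lower signal means less secretion.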
# HT1080 IDH1KD tx: toxicity to HT-1080 IDH1 knockdown cells (counter line) | HT-1080 IDH1 knockdown viability, ATP luminescence, 48 h | Potency, µM (doses to about 46.1 µM), for the others: at the highest dose activity, negative = toxicity, hits mostly cytotoxic | 2% of 360,000 active;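 note: potency is the fitted concentration of half-maximal effect; 0% = DMSO wells and -100% = cell-free medium wells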
#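 Assay cells: HT-1080 with IDH1 knockdown, 750 per well, RPMI/5% FBS. Exposure: 48 h at 37 °C following 2 h pre-incubation. Read: CellTiter-Glo luminescence; fitted concentration-response, curve class assigned.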
# TDP1 cell noCPT: qHTS for Inhibitors of human tyrosyl-DNA phosphodiesterase 1 (TDP1): qHTS in cells in absence of CPT; DT40 Tdp1-/- hTDP1 cells, no CPT, ATP luminescence, 48 h; Potency, µM (series often up to 46.2 µM), for the others: top-dose activity change, negative = growth inhibition, hits mostly inhibitors; 15% of 420,000 active; AID 686978, 2013; note: potency is the fitted concentration of half-maximal effect; nearly all actives have a fitted effect of over 55% in size
#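 Chicken DT40 Tdp1-/- cells complemented with human TDP1, screened without camptothecin (DMSO vehicle only), 400 cells/well. Compounds pin-transferred, cells incubated at 37 °C for at least 48 hr. Growth read as ATP-dependent luminescence (CellTiter-Glo, 30 min at RT).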
# HT1080NT lethal: kills 2HG-producing HT-1080-NT fibrosarcoma cells; Potency, µM (highest dose often 46.1 µM), for inactives: at the top dose activity, negative = less viability, usual class: cytotoxic; HT-1080-NT fibrosarcoma viability, CellTiter-Glo ATP luminescence, 48 h; 1.6% of 360,000 active;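 note: NT is the 2HG producing partner of a matched IDH1 knockdown line; potency is the fitted concentration of half-maximal effect; 0% = DMSO-treated cells and -100% = media-only wells without cells; nearly all actives have a fitted effect of over 55% in size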
#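 Luminescent CellTiter-Glo readout after 48 hours of compound exposure at 37 degrees C defined viability of HT-1080-NT cells. Activity was normalized to DMSO wells and cell-free media wells; concentration-response curves were fitted and assigned curve classes.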
# TDP1 cell CPT: DT40-hTDP1 cell growth loss with CPT; chicken DT40 Tdp1-/-;hTDP1 cells + 20 nM CPT, ATP luminescence, 48 h; AID 686979; 12% of 420,000 active; Potency, µM (titrated, usually from 46.2 µM), for inactives: at the highest dose activity change, negative = growth inhibition, usual class: inhibitors; note: potency is the fitted concentration of half-maximal effect; nearly all actives have a fitted effect of over 55% in size
#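 Cell growth measured by CellTiter-Glo luminescence after a minimum 48 h, 37 C compound exposure with 20 nM CPT in Tdp1-knockout DT40 cells stably expressing hTDP1, seeded 400/well; qHTS titration format.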
# * = called active by the depositor; ? = inconclusive; / = no result given. Unless noted, calls come from the whole dose curve; as a rule, active = well fitted curve in the direction sought with a large enough effect; inconclusive = small, poorly fitted or top-dose-only effect, or another doubt; inactive = no such curve, though single readings can be large; an effect the other way counts as inactive or inconclusive. Unless noted, % is set by controls: 0 for no effect and ±100 for the full control effect.
SMILES,IL-1B inflam inh,HT1080 IDH1KD tx,TDP1 cell noCPT,HT1080NT lethal,TDP1 cell CPT
O=C(Nc1ccccc1Cl)c1ccc([N+](=O)[O-])o1,-97*,21µM*,29µM*,?,?
CN1/C(=C/C=C(/C#N)C(N)=O)C(C)(C)c2ccccc21,-7,5.8µM*,3.3µM*,5.8µM*,2.6µM*
CCOC(=O)C1=C(O)/C(=C/c2cc(OC)c(OC)c(OC)c2)N=C1C,-13,-4%,-22%,-1%,-1%
Cc1cc(C(=O)CN2C(=O)c3ccccc3S2(=O)=O)c(C)n1-c1ccccc1,-28,-7%,23µM*,1%,21µM*
O=C(Cn1ccc(=O)[nH]c1=O)Nc1nccs1,6,1%,-7%,-3%,5%
O=C(Nc1cccc2ncccc12)c1ccc([N+](=O)[O-])o1,-93*,15µM*,16µM*,16µM*,12µM*
Cc1cc(C(=O)N/N=C/c2c(CO)cnc(C)c2O)c2ccccc2n1,162,21µM*,?,?,?
CCC(C)NC(=O)[C@H]1N2C(=O)c3c(ccc(OC)c3OC)C2SC1(C)C (stereo partly drawn),20,2%,-9%,3%,6%
CCCc1cc(=O)[nH]c(Nc2ccccc2O)n1,/,/,-8%,/,-18%
Cc1cc(C)n2nc(C(=O)OCC(=O)N(C)CC(=O)Nc3ccccc3Cl)nc2n1,12,2%,-14%,4%,1%
O=C(NCCS(=O)(=O)N1CCN(c2cccc(Cl)c2)CC1)c1ccc2c(c1)OCO2,14,-24%,?,4%,?
Cc1ccccc1OCc1ccc(-c2nc(C#N)c(N3CCN(c4ccccc4)CC3)o2)o1,/,/,-17%,/,-14%
C=C1C=C(C(F)F)n2ncc(C(=O)Nc3ccc(Br)cc3C(F)(F)F)c2N1,/,/,-26%,/,14%
Nc1nonc1-n1nnc(C(=O)N/N=C/c2cccnc2)c1CSc1ccc(Cl)cc1,1,-24%,?,-1%,23µM*
COC(=O)c1ccc(NS(=O)(=O)NC(=O)c2cn(C)c3ccccc23)cc1,2,-23%,-18%,-10%,-2%
N=C(N)SCP(=O)(c1ccccc1)c1ccccc1,-85*,-14%,18µM*,-13%,21µM*
Cc1nc(N/N=C/c2ccccn2)sc1C,-101*,15µM*,1.3µM*,13µM*,1.3µM*
O=C(NC(c1ccccc1)c1ccsc1)C1CCN(Cc2ccc(Cl)c(Cl)c2)CC1 (stereo not drawn),?,4%,?,9%,?
O=C(CCCCn1c(=O)c2ccccc2n(Cc2cccc(Cl)c2)c1=O)NCc1ccc2c(c1)OCO2,/,/,12µM*,/,?
CC(=O)C1=C(O)C(=O)N(c2cccc(Br)c2)C1c1ccc(Br)cc1 (stereo not drawn),34,-18%,-8%,?,-7%
NC(=O)CSc1nc2ccc(NC(=O)COc3ccccc3)cc2s1,/,/,23µM*,/,?
COc1cc(OC)c2c(C)c(Cl)c(=O)oc2c1,-22,-4%,-11%,-1%,-3%
Cc1cc(C)cc(NC(=O)CSc2nc(=O)n(CCCN3CCOCC3)c3c2CCCC3)c1,-52*,-6%,?,1%,-26%
COC(=O)C[C@@H]1C=C[C@H](NS(=O)(=O)c2cccc(F)c2)[C@@H](CO)O1,7,16%,-6%,?,9%
Cc1sc2ncn(CC(=O)N3CCN(c4ccc(F)cc4)CC3)c(=O)c2c1S(=O)(=O)N1CCOCC1,-12,-17%,?,15%,-10%

# Source: PubChem BioAssay (National Center for Advancing Translational Sciences (NCATS))
